Experimental findings from ChEMBL document CHEMBL2218924, “A broad activity screen in support of a chemogenomic map for kinase signalling research and drug discovery” (Biochem J, 2013) are described below.

By residual activity is commonly meant the signal under treatment as a percentage of the control signal.

Test [1] has as its target Ephrin type-A receptor 4 (Homo sapiens) (UniProt P54764). Conditions: at 1 µM; call rule not given here.
The target is the same in test [2]. Conditions: at 10 µM.
Test [3] addresses Ephrin type-A receptor 5 (Homo sapiens) (UniProt P54756). The settings on record: at 1 µM.
For test [4], the target named is T1, Ephrin type-A receptor 8 (Homo sapiens) (UniProt P29322).
T1 sequence (whole entry): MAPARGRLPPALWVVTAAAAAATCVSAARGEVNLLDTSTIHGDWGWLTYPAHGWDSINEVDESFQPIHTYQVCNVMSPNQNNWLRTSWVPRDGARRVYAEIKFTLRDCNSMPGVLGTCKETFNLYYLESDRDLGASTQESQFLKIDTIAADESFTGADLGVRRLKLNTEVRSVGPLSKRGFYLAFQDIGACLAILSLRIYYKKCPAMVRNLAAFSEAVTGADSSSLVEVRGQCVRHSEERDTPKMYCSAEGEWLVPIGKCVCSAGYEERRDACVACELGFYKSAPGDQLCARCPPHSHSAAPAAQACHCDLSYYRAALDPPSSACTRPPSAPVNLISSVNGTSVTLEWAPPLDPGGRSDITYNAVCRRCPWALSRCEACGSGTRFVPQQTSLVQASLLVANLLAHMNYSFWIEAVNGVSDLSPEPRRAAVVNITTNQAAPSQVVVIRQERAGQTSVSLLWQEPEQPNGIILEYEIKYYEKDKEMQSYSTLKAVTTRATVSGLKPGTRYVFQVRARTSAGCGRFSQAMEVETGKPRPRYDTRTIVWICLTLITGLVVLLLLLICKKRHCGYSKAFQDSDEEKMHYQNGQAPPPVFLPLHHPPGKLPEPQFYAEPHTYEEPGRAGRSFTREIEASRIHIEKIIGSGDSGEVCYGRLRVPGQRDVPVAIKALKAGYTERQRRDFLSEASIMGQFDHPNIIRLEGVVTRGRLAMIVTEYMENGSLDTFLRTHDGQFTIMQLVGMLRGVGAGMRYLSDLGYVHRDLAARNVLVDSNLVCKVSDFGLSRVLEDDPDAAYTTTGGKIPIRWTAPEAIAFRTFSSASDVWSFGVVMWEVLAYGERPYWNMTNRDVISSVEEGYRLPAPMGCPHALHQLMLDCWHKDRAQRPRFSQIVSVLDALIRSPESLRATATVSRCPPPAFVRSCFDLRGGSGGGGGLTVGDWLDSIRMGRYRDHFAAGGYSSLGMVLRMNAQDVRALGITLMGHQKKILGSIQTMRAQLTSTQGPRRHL
Conditions: at 10 µM.

The target of test [5] is T2, Ephrin type-B receptor 1 (Homo sapiens) (UniProt P54762).
T2 sequence (whole entry): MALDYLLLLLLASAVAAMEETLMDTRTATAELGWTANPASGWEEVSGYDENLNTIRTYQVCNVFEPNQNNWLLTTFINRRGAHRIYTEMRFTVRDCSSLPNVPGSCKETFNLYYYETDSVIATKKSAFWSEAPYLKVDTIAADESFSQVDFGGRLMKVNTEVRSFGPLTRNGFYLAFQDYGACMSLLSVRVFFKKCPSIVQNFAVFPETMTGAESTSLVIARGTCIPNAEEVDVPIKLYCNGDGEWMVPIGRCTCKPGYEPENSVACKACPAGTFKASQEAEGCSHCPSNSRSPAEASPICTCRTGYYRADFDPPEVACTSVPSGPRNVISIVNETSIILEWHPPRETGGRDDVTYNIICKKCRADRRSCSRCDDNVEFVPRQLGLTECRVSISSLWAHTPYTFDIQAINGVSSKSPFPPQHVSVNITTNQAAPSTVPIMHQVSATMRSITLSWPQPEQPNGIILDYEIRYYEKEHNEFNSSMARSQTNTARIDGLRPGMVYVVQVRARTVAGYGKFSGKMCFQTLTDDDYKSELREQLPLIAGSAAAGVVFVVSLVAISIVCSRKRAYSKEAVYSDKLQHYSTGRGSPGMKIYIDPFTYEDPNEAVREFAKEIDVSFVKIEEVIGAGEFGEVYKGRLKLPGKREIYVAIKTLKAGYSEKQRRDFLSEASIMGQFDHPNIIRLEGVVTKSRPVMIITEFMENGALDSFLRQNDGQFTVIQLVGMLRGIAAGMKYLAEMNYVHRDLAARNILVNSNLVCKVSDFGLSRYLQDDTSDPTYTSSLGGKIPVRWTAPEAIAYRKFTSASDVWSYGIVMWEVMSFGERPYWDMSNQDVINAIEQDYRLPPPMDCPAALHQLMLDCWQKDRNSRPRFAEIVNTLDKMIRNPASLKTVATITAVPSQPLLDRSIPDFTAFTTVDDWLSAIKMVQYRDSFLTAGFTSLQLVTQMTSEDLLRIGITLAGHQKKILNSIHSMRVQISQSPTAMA
Conditions: at 1 µM.

For test [6], the target named is T2, Ephrin type-B receptor 1 (Homo sapiens). Conditions: at 10 µM.
Test [7] addresses T3, Ephrin type-B receptor 2 (Homo sapiens) (UniProt P29323).
T3 sequence (whole entry): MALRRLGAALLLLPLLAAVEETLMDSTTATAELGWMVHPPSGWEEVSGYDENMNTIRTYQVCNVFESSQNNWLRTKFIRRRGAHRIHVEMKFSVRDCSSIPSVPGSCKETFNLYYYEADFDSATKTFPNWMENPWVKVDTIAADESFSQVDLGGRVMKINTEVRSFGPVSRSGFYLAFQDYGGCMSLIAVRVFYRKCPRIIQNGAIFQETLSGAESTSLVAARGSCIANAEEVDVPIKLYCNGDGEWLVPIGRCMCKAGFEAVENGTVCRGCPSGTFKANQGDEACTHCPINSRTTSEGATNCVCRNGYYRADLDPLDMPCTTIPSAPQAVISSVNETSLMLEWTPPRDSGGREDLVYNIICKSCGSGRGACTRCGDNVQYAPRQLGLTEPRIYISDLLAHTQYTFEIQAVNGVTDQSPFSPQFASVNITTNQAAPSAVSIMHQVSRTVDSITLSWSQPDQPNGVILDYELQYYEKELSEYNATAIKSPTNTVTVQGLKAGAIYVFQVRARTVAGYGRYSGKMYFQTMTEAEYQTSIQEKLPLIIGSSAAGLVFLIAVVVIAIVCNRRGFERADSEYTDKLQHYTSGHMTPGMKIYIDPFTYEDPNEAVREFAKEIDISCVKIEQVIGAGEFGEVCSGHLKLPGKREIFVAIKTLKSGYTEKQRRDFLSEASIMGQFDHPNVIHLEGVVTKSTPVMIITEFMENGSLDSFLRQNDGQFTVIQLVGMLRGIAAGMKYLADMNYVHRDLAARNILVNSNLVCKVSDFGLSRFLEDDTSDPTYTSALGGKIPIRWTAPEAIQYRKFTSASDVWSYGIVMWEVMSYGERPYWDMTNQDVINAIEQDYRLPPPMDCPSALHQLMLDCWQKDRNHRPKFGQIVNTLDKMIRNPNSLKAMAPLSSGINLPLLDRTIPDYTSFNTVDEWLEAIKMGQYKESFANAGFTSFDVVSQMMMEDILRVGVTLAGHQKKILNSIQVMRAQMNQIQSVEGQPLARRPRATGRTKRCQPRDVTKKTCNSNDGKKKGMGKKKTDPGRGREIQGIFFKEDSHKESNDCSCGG
Conditions: at 1 µM.

Test [8] deals with T3, Ephrin type-B receptor 2 (Homo sapiens). Conditions: at 10 µM.
Test [9] has as its target T4, Ephrin type-B receptor 3 (Homo sapiens) (UniProt P54753).
T4 sequence (whole entry): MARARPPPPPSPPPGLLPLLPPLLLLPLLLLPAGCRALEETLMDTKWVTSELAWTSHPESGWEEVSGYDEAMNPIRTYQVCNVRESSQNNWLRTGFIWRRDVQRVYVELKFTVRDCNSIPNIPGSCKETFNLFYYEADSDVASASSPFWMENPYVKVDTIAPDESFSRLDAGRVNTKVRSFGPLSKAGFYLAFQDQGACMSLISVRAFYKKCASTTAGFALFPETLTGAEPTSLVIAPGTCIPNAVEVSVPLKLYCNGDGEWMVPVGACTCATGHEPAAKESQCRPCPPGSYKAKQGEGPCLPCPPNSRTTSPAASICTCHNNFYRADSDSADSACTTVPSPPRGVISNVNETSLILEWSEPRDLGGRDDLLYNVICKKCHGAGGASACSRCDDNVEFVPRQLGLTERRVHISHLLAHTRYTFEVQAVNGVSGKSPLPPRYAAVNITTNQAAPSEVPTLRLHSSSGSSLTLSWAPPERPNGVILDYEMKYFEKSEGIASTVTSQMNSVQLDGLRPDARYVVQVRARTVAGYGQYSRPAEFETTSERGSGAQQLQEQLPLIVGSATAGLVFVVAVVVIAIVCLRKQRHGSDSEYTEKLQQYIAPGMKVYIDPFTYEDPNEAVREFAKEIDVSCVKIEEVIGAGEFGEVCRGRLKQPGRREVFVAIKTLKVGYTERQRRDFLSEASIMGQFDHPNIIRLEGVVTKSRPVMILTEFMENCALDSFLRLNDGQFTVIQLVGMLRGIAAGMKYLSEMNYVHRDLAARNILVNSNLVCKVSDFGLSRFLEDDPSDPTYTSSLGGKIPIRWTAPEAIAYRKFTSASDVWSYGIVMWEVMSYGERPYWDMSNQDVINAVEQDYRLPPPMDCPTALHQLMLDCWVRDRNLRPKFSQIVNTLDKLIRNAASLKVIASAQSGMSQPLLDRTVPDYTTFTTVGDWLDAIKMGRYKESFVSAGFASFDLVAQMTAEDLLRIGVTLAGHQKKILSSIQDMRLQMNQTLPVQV
The settings on record: at 1 µM.

The target of test [10] is T4, Ephrin type-B receptor 3 (Homo sapiens). The settings on record: at 10 µM.
Test [11] has as its target T5, Ephrin type-B receptor 4 (Homo sapiens) (UniProt P54760).
T5 sequence (whole entry): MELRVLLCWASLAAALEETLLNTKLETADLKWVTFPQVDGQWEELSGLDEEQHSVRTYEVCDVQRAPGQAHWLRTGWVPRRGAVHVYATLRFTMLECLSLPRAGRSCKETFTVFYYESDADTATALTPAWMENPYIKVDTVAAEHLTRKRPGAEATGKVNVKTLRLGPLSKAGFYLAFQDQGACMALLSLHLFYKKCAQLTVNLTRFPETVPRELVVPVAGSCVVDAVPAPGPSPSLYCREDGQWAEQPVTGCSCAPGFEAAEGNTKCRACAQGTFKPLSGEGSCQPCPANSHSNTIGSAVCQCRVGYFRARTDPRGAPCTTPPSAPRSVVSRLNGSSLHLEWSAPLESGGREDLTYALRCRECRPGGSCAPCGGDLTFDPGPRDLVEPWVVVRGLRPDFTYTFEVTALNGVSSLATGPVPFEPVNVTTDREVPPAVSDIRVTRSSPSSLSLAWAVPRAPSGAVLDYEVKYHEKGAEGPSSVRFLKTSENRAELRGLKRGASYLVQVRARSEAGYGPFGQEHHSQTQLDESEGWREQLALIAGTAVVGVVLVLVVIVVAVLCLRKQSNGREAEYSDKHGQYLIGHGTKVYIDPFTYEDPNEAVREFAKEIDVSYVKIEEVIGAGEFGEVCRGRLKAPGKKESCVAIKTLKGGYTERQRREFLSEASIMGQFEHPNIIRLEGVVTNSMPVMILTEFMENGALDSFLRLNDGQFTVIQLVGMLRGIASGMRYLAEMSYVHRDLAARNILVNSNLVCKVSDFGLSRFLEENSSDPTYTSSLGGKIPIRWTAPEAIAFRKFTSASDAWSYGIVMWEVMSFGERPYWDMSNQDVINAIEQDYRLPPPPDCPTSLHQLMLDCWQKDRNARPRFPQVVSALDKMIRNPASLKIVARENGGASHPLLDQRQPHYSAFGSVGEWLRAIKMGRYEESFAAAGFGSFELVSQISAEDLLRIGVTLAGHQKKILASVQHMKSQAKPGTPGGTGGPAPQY
The settings on record: at 1 µM.

The target in test [12] is T5, Ephrin type-B receptor 4 (Homo sapiens). The settings on record: at 10 µM.
In test [13] the target is Receptor tyrosine-protein kinase erbB-4 (Homo sapiens) (UniProt Q15303). Conditions: at 1 µM.
The target is the same in test [14]. Conditions: at 10 µM.
The target in test [15] is Focal adhesion kinase 1 (Homo sapiens) (UniProt Q05397). Conditions: at 1 µM.
Chain of Focal adhesion kinase 1 (Homo sapiens) (Q05397 2-1052 limits assumed): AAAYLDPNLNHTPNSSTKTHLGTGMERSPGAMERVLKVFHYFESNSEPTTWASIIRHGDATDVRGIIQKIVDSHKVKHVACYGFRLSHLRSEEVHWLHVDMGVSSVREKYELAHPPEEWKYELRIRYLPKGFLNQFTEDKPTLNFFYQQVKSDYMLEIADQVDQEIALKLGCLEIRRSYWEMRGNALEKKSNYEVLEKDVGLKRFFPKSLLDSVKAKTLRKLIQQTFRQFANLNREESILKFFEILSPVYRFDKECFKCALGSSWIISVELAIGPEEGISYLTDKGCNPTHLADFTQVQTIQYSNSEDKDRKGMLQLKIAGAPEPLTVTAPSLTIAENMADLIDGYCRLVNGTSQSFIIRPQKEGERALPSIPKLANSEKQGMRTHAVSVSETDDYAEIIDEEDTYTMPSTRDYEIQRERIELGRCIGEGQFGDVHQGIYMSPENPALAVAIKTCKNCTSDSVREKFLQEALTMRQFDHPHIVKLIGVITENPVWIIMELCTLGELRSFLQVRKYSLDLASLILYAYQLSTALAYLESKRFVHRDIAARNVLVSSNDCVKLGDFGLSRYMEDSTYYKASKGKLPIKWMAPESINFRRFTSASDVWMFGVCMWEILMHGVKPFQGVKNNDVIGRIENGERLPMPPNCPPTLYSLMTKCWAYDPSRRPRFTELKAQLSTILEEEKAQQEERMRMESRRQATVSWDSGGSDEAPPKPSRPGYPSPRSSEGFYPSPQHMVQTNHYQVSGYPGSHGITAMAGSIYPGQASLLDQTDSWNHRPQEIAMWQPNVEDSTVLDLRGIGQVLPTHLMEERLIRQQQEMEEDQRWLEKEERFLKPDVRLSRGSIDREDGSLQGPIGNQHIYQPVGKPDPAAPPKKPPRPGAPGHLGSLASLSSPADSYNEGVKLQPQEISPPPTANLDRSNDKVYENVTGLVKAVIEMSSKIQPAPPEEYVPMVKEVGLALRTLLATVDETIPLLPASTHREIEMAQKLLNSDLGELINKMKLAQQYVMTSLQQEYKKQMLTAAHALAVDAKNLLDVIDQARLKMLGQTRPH

Chain of Receptor tyrosine-protein kinase erbB-4 (Homo sapiens) (Q15303 whole entry): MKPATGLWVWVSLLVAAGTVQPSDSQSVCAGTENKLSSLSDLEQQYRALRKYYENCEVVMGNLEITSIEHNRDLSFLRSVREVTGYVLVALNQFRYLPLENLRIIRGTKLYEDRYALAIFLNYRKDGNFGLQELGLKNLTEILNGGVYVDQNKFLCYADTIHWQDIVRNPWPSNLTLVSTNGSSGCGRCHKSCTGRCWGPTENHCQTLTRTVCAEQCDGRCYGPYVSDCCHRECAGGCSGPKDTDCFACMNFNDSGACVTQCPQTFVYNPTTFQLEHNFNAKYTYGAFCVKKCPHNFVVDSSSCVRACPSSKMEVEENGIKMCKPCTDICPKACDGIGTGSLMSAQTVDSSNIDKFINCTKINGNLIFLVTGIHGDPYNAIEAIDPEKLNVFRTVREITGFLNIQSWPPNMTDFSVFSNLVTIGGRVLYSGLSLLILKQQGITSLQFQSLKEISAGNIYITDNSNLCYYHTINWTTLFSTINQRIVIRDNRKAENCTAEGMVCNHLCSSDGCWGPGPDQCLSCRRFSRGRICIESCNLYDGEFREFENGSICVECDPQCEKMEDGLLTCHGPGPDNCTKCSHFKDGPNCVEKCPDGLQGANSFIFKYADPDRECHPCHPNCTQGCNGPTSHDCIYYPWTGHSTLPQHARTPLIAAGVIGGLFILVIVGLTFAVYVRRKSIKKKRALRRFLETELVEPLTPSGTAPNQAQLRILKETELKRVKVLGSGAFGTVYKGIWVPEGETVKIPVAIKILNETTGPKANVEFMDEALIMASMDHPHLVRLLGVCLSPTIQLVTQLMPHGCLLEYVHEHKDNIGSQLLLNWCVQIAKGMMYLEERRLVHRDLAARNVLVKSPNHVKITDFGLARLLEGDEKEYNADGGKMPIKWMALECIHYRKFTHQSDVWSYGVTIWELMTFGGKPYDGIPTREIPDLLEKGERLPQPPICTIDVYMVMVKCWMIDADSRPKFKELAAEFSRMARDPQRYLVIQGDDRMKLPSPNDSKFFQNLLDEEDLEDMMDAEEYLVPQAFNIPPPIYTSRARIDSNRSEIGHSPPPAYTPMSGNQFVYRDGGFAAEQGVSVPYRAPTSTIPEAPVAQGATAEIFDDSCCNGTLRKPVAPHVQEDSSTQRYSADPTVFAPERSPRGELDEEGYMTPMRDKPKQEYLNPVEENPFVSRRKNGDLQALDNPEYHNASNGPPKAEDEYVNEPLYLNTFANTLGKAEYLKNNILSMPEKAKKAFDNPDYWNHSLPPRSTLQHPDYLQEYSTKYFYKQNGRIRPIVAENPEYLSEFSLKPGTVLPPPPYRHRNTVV
Chain of Ephrin type-A receptor 4 (Homo sapiens) (P54764 whole entry): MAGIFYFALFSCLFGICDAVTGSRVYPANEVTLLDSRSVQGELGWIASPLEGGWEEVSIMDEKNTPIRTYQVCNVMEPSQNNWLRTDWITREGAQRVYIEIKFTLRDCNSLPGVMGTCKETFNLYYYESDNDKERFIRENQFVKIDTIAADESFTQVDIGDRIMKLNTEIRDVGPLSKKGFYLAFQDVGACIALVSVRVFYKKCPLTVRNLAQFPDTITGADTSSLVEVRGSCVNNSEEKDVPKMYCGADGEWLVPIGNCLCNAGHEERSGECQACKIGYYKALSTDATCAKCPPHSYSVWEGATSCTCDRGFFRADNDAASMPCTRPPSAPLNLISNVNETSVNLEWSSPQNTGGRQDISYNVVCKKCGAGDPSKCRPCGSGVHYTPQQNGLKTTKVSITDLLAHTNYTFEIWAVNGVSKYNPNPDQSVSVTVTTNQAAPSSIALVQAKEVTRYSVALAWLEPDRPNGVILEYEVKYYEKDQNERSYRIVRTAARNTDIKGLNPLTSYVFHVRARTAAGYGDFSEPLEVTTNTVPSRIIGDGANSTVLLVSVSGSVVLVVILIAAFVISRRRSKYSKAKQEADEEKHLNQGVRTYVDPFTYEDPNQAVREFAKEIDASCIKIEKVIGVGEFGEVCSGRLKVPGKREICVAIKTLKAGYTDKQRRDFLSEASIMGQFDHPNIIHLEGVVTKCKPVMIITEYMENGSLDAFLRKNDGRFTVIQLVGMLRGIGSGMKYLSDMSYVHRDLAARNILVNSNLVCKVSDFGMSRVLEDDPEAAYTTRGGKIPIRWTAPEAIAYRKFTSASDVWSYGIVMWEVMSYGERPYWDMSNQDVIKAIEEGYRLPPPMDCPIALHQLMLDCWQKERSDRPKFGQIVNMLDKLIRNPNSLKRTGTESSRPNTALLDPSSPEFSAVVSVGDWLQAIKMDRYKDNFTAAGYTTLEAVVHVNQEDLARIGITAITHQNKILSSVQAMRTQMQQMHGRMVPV
Chain of Ephrin type-A receptor 5 (Homo sapiens) (P54756 whole entry): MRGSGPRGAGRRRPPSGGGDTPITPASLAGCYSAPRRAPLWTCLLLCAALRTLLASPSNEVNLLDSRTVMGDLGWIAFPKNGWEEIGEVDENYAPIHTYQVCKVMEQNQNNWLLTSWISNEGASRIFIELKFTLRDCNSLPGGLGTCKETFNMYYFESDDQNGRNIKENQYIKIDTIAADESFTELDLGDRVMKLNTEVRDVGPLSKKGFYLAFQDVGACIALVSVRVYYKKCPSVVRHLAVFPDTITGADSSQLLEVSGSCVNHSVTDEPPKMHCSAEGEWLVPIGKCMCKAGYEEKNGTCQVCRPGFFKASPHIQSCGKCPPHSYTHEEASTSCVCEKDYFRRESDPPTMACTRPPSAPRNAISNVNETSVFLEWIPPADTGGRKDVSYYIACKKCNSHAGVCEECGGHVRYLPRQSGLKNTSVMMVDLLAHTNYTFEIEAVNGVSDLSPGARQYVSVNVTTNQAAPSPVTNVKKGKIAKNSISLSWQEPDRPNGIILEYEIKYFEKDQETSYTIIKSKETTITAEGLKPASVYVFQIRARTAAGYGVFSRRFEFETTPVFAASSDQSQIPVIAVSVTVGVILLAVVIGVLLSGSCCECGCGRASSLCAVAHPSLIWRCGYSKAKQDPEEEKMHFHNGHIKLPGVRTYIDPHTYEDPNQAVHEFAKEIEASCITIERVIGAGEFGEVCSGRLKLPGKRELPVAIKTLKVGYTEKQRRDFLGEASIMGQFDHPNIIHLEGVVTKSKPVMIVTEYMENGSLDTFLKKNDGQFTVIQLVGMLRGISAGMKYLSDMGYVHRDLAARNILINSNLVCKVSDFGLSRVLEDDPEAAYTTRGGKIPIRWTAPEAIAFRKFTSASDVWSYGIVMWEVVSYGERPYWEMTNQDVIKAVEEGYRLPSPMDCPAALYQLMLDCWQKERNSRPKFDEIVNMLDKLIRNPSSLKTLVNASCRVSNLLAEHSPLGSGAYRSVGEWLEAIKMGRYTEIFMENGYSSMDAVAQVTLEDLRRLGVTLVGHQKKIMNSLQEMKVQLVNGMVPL

As for `O=C1Nc2ccc(Br)cc2/C1=C\c1cc2c([nH]1)CCCC2`, the residual activity in test [1] was found to be 106%; in test [2] it was 103%; in [3], 110%; in test [4] it was 101%; in test [5], 101%; in test [6] it was 107%. In addition, the residual activity was 111% in [7]; 115% in [8]; 114% (inactive) in test [9]; 117% in [10]; 118% in test [11]; 132% in test [12]. In addition, the residual activity in test [13] amounted to 109%; in test [14] it was 106%; in [15] it was 78%.
